Assay outcomes from PubChem.
CYP2C9 inhib = blocks human cytochrome P450 2C9 | 20% of 96,000 active | inhibition, % at 5 µM | CYP2C9 Supersomes, luciferin-H conversion, luminescence;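 active = blocking of liver enzyme CYP2C9 beyond about 50% at 5 µM, limit read from the data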
CYP2C9 act = increases human cytochrome P450 2C9 activity; P11712; recombinant CYP2C9, luciferin-H conversion, luminescence; stronger effect = higher value; factor 1 = untreated enzyme, 0 = blocked; activation factor at 5 µM; 1.4% of 96,000 active;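 active = activation factor of 2 or more for CYP2C9 at a 5 µM dose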;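 also: 0 = sulfaphenazole-blocked wells and 1 = vehicle-only wells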
CYP2C19 inh = inhibitors of human CYP2C19. P33261. CYP2C19 Supersomes, luciferin-H EGE luminescence, 30 min. inhibition, % at 5 µM. 21% of 96,000 active. AID 778;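 active = CYP2C19 inhibition above a set limit at 5 µM in the primary screen, cut at about 50% in these data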;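 also: plate controls were negative control wells for no effect and 2.5 mM tranylcypromine positive control for full effect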
Target sequence (P33261 whole entry, looked up): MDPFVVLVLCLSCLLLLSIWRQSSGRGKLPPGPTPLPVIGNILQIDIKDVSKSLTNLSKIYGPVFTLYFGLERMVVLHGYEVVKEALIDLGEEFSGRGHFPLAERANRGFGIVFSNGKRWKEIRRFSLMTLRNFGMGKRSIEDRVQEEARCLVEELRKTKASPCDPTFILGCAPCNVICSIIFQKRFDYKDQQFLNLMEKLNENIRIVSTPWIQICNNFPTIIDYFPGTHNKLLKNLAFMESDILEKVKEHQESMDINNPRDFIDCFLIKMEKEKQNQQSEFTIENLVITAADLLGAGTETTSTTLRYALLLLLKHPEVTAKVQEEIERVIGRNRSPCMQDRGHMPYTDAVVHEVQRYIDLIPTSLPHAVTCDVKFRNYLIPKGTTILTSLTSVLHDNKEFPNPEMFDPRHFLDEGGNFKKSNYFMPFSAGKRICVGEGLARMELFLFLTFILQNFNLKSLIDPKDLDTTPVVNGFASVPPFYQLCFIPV
sEH inh = blocks human soluble epoxide hydrolase activity; P34913; 0.34% of 91,000 active; recombinant human sEH enzymatic activity assay; inhibition, % at 2 µM; in the data active = inhibition above about 80%
sEH act = activators of human soluble epoxide hydrolase; 0.04% of 91,000 active; activation, % at 2 µM; purified human sEH enzymatic activity, activator screen; P34913; in the data active = activation above about 37%
CYP2C19 activ = cytochrome P450 2C19 (human) activation; P33261; activation factor at 5 µM; recombinant CYP2C19, luciferin-H EGE luminescence; stronger effect = higher value; 0 = fully inhibited enzyme, 1 = untreated enzyme; 96,000 tested, under 10 active;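 active = activation factor of at least 2 at 5 µM in the primary screen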;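 also: 0 = wells with 2.5 mM tranylcypromine and 1 = vehicle-only wells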
Active calls of the source: *; x = no result given. A selection: hits, their analogues and other compounds. The true share with any hit is near 27%.

SMILES | CYP2C9 inhib | CYP2C9 act | CYP2C19 inh | sEH inh | sEH act | CYP2C19 activ
COC(=O)c1ccc(CSc2nc(C)nc3c2c(=O)n(C)c(=O)n3C)o1 | x | x | x | 12 | -8 | x
Cc1ccc(C)c(NS(=O)(=O)c2cc(C(N)=O)ccc2C)c1 | 2 | 1 | 76* | 6 | -6 | 0.2
CCN1C(=O)c2c(C)nc3ccccc3c2C1=O | 36 | 0.6 | 58* | -5 | 4 | 0.4
O=C(c1noc2c1CCc1ccccc1-2)N1CCc2ccccc2C1 | -74 | 1.7 | 60* | x | x | 0.4
O=C(O)CCC(=O)N1CCN(c2nc(-c3ccccc3Cl)c3cc(Br)ccc3n2)CC1 | -4 | 1 | 22 | -16 | 16 | 0.8
COC(=O)c1ccc(/C(O)=C(\C#N)c2nc3ccccc3s2)cc1 | 58* | 0.4 | 3 | 2 | -4 | 1
O=C(NNC(=S)NCc1ccco1)c1ccc(Cl)s1 | 55* | 0.4 | 46 | 8 | -8 | 0.5
CN1CCN(C(=O)c2ccc3c(c2)N(Cc2ccc(Cl)cc2)C(=O)c2ccccc2S3=O)CC1 (stereo not drawn) | 15 | 0.9 | -4 | x | x | 1
COc1cccc(C(=O)CSc2nnc(-c3ccco3)n2CC2CCCO2)c1 (stereo not drawn) | 27 | 0.7 | 67* | -6 | 8 | 0.3
O=C(COC(=O)c1ccccc1C(=O)N1CCN(c2ccc(F)cc2)CC1)NCc1ccccc1 | 86* | 0.1 | 82* | 10 | -9 | 0.2
O=C(CC1Oc2ccccc2NC1=O)NCc1ccccc1 (stereo not drawn) | -100 | 2* | 66* | x | x | 0.3
CC(C)c1ccc(CN2CCC(C(=O)NCc3cccnc3)CC2)cc1 | 19 | 0.8 | 3 | 13 | -11 | 1
Cn1c(=O)oc2cc(S(=O)(=O)N3CCCC(C(=O)N4CCn5c4nc4ccccc45)C3)ccc21 (stereo not drawn) | -6 | 1.1 | -19 | x | x | 1.2
Cc1ccc(O)c(C(=O)c2coc(=N)c(C(=O)NC(C)C)c2)c1 | -7 | 1.1 | 33 | -2 | 5 | 0.7
Cc1ccc(SCC(=O)N2CC(C)OC(C)C2)cc1 (stereo not drawn) | 30 | 0.7 | 69* | 1 | -2 | 0.3
Cc1nn(CC(=O)O)c2ccccc12 | 23 | 0.8 | -15 | -1 | 2 | 1.2
CC(=O)OC1c2ccccc2C(=O)N1Cc1ccccc1 (stereo not drawn) | -17 | 1.2 | 51* | -16 | 15 | 0.5
O=S(=O)(c1ccc(Cl)nc1)N1CCN(Cc2ccc3c(c2)OCO3)CC1 | 74* | 0.3 | 63* | -2 | 2 | 0.4
CCOC(=O)c1cnn(-c2ccccc2)c1-n1cccc1C(=O)C(=O)Nc1ccccc1C(F)(F)F | 65* | 0.3 | 54* | -4 | 4 | 0.5
Cn1cccc1C(=O)NC(=O)COC(=O)C12CC3CC(CC(O)(C3)C1)C2 | 29 | 0.7 | 17 | 18 | -15 | 0.8
CCOc1ccc(N(CC(=O)NC(C)CC)S(C)(=O)=O)cc1 (stereo not drawn) | 30 | 0.7 | 65* | -8 | 5 | 0.4
COCCn1nnnc1C(c1cc2ccc(C)cc2[nH]c1=O)N(Cc1ccco1)Cc1cccs1 (stereo not drawn) | 70* | 0.3 | 47 | x | x | 0.5
CCCCC(OC(=O)c1cc2occc2n1C)C(=O)NCC1CCCO1 (stereo not drawn) | 49 | 0.5 | 46 | -2 | -1 | 0.5
O=C(c1ccccc1Nc1ccc(SC(F)F)cc1)N1CCCCC1 | 53* | 0.5 | 88* | 23 | -24 | 0.1
O=C(/C=C/c1ccco1)NCC1CCCO1 (stereo not drawn) | 5 | 1 | 3 | 5 | -3 | 1
SMILES | CYP2C9 inhib | CYP2C9 act | CYP2C19 inh | sEH inh | sEH act | CYP2C19 activ
COc1ccc(CCNc2ccc(C)cc2)cc1 | 45 | 0.5 | 85* | 2 | -1 | 0.2
O=C(Nc1ccc(F)cc1)N1CCC(c2nc3c(nnn3Cc3cccc(Cl)c3)c(=O)[nH]2)CC1 | 66* | 0.3 | 35 | x | x | 0.6
COc1ccc(S(=O)(=O)N2CCC(C(=O)NCC3CCCO3)CC2)cc1 (stereo not drawn) | -2 | 1 | -4 | 4 | -5 | 1
Cc1[nH]nc(N=CC2=C(O)CC(C)(C)CC2=O)c1-c1ccccc1 | 36 | 0.6 | 4 | 6 | -8 | 1
CC(Sc1nc(NCc2ccccc2)nc(N(C)C)n1)C(=O)Nc1ccccc1 (stereo not drawn) | 81* | 0.2 | 58* | -3 | 6 | 0.4
CCS(=O)(=O)c1ccc2oc(SCC(=O)NC(C)C3CC4CCC3C4)nc2c1 (stereo not drawn) | 24 | 0.8 | 10 | 2 | -2 | 0.9
C[C@H](NC(=O)c1ccco1)C(=O)Nc1ccc(S(=O)(=O)N2CCCC2)cc1 | 19 | 0.8 | -8 | 17 | -15 | 1.1
O=C1CCCC2=C1C(c1cccs1)n1nc(SCc3ccccc3F)nc1N2 (stereo not drawn) | x | x | x | 3 | -4 | x
C=CCn1c(SCC(=O)Nc2ccc(N(C)C)cc2)nnc1-c1cccc(C)c1 | 37 | 0.6 | 29 | 9 | -12 | 0.7
FC(F)(F)C(F)(F)C(F)(F)c1nnc2ccc(N3CCOCC3)nn12 | 76* | 0.2 | 76* | 12 | -10 | 0.2
COCCn1c(SCC(=O)NCc2ccc3c(c2)OCO3)nnc1-c1c[nH]c2ccccc12 | 69* | 0.3 | 59* | x | x | 0.4
CCc1ccc(OCC(O)CN2CCN(c3ccccc3)CC2)cc1 (stereo not drawn) | 16 | 0.8 | 67* | -10 | 10 | 0.3
COc1ccc(CC(NC(C)=O)C(=O)N2CCN(C(=O)N(C(C)C)C(C)C)CC2)cc1 (stereo not drawn) | -21 | 1.2 | -19 | 2 | -3 | 1.2
Cn1c(=O)n(CC(=O)NC2CCCCC2)c(=O)c2ccccc21 | 21 | 0.8 | 16 | x | x | 0.8
Cc1cc(C)c(C)c(S(=O)(=O)NCc2ccco2)c1C | -94 | 1.9 | 28 | -4 | 4 | 0.7
CCOc1ccc(NC(=O)C2=C(C)C(=O)OC23CCC(C)CC3)cc1 (stereo not drawn) | 69* | 0.3 | 90* | -6 | 3 | 0.1
OC(c1ccc(Cl)cc1Cl)C(Cc1cccnc1)n1cncn1 (stereo not drawn) | 9 | 0.9 | 86* | 2 | -4 | 0.1
O=C(c1cnn2c1NC(c1ccc(Br)cc1)CC2C(F)(F)F)N1CCN(C23CC4CC(CC(C4)C2)C3)CC1 (stereo not drawn) | x | x | x | 9 | -4 | x
NC(=O)c1sc2nc(N3CCCCC3)c3c(c2c1N)CCCC3 | 68* | 0.3 | 43 | x | x | 0.6
CN(C)CCCC1(O)c2ccccc2C=Cc2ccccc21 | x | x | x | -11 | 11 | x
CC(=O)N1CN(CCCn2ccnc2)Cc2c1sc1c2CCCC1 | 96* | 0 | 94* | 19 | -19 | 0.1
Cc1ccc(C2C(C#N)=C(N)SC(N)=C2C#N)o1 | 48 | 0.5 | -1 | -14 | 16 | 1
CN(C(=O)C1CCCO1)c1nnc(-c2ccccn2)s1 (stereo not drawn) | -8 | 1.1 | -6 | -3 | 1 | 1.1
